According to ChEMBL document CHEMBL1961873, “Compounds: GSK PKIS; Assays: Nanosyn kinase panel” (2012):

Assays:
[1] = tested on: Epidermal growth factor receptor (Homo sapiens), P00533 [T790M]; details: at 1 µM
[2] = tested on: Epidermal growth factor receptor (Homo sapiens), P00533 [L858R,T790M]; details: at 0.1 µM
[3] = tested on: Epidermal growth factor receptor (Homo sapiens), P00533 [L858R,T790M]; details: at 1 µM
[4] = molecular target: Ephrin type-A receptor 2 (Homo sapiens) (UniProt P29317); details: at 0.1 µM
[5] = molecular target: Ephrin type-A receptor 2 (Homo sapiens) (UniProt P29317); details: at 1 µM
[6] = molecular target: T1, Ephrin type-A receptor 3 (Homo sapiens) (UniProt P29320); details: at 0.1 µM
T1 sequence (whole entry): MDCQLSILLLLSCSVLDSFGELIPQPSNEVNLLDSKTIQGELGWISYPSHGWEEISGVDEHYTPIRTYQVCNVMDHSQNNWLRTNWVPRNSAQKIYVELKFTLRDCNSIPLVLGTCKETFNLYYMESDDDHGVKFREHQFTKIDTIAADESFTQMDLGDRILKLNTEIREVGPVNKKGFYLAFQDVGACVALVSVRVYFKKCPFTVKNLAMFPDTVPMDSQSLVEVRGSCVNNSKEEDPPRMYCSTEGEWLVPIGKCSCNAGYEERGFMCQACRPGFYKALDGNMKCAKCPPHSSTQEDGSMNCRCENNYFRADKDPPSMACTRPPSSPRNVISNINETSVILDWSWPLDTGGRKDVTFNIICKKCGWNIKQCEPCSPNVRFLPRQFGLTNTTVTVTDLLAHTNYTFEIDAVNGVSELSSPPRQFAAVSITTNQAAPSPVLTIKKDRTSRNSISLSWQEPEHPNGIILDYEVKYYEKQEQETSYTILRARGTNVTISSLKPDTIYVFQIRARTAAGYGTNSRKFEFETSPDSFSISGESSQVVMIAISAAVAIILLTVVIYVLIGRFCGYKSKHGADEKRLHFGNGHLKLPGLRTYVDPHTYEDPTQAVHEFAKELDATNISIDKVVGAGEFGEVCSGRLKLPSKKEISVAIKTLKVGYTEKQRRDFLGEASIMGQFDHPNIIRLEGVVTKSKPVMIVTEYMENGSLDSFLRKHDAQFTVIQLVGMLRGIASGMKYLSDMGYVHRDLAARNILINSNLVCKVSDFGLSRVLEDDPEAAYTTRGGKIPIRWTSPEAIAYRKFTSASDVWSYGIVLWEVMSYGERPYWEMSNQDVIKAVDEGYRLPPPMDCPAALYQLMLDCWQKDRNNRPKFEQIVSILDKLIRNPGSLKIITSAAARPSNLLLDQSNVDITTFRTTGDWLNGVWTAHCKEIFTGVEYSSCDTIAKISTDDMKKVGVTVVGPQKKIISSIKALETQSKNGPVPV

[7] = molecular target: T1, Ephrin type-A receptor 3 (Homo sapiens); details: at 1 µM
[8] = molecular target: Ephrin type-A receptor 4 (Homo sapiens) (UniProt P54764); details: at 0.1 µM
[9] = molecular target: Ephrin type-A receptor 4 (Homo sapiens) (UniProt P54764); details: at 1 µM
[10] = molecular target: T2, Ephrin type-B receptor 2 (Homo sapiens) (UniProt P29323); details: at 0.1 µM
T2 sequence (whole entry): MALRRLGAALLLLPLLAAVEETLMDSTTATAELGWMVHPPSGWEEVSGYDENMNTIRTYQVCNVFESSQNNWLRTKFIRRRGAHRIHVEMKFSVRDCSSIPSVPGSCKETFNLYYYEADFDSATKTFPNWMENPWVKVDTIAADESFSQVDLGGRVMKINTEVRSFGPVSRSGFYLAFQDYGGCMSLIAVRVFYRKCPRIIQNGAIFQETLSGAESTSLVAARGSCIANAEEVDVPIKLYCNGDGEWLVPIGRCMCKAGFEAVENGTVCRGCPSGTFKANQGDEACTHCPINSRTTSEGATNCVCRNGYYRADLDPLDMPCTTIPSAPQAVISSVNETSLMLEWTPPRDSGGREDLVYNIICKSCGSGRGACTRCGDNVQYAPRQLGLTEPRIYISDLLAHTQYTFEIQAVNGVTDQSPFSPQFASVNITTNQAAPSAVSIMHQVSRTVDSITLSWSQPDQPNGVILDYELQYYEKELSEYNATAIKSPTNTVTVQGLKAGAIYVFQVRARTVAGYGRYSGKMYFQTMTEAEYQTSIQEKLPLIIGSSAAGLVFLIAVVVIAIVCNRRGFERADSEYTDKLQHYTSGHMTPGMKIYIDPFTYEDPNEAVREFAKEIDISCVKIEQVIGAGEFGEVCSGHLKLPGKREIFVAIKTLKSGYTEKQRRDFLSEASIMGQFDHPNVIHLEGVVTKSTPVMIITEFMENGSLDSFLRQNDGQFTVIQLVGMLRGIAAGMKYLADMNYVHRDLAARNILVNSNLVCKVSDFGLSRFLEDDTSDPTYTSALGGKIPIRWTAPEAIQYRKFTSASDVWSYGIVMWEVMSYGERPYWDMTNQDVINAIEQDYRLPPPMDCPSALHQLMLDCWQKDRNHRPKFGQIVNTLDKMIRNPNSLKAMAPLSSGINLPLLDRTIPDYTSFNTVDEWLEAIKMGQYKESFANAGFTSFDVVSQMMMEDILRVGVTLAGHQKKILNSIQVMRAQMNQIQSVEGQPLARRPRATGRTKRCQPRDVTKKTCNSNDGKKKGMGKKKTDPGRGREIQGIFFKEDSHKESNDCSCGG

[11] = molecular target: T2, Ephrin type-B receptor 2 (Homo sapiens); details: at 1 µM
[12] = molecular target: T3, Ephrin type-B receptor 3 (Homo sapiens) (UniProt P54753); details: at 0.1 µM
T3 sequence (whole entry): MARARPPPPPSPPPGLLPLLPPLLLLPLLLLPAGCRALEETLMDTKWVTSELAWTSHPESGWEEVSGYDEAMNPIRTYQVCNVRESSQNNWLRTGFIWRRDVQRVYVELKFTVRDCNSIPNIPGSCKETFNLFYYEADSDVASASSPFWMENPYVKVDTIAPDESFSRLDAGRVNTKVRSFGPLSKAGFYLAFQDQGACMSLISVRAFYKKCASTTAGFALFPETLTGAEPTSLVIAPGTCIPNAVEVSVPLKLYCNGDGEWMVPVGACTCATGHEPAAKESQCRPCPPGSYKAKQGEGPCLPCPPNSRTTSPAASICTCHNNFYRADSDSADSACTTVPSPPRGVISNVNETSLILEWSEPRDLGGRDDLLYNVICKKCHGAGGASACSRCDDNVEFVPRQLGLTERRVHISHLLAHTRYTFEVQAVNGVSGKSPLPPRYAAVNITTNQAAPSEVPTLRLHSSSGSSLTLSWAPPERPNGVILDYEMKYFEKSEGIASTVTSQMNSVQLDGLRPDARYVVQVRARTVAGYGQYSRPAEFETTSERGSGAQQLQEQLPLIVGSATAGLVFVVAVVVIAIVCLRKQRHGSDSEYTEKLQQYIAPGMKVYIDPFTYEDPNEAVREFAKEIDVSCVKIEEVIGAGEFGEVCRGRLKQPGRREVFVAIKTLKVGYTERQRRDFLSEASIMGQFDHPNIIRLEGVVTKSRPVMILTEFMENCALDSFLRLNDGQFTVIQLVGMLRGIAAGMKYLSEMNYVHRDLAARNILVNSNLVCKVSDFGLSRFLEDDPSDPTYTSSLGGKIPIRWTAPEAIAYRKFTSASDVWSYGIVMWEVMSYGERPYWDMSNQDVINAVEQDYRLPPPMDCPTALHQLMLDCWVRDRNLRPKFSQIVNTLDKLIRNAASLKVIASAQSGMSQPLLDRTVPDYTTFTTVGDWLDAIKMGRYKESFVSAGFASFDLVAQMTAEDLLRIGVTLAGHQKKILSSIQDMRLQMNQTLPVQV

[13] = molecular target: T3, Ephrin type-B receptor 3 (Homo sapiens); details: at 1 µM
[14] = molecular target: T4, Ephrin type-B receptor 4 (Homo sapiens) (UniProt P54760); details: at 0.1 µM
T4 sequence (whole entry): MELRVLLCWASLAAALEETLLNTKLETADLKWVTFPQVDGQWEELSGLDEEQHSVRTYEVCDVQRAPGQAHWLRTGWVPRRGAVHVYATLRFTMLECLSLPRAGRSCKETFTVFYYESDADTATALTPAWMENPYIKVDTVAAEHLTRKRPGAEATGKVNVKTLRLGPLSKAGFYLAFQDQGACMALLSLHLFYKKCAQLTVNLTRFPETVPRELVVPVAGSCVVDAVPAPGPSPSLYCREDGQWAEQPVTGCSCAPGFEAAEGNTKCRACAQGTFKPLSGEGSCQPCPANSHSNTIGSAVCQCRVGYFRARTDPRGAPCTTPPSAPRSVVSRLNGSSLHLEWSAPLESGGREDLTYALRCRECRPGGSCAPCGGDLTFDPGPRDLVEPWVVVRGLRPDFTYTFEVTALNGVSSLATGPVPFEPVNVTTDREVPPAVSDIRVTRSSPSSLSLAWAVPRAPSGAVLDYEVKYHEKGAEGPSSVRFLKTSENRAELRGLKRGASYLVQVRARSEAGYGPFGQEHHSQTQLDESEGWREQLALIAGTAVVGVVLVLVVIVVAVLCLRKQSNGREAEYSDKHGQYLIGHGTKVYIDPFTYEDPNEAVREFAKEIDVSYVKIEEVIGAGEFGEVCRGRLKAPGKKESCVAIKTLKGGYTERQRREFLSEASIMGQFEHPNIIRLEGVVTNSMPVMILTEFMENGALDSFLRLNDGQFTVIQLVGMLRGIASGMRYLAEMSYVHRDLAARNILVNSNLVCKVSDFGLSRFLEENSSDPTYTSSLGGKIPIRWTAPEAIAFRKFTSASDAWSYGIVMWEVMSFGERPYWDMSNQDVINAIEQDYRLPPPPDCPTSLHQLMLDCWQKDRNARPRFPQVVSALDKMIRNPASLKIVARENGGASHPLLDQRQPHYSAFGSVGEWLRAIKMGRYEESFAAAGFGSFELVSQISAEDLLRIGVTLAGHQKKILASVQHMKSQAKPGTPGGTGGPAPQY

[15] = molecular target: T4, Ephrin type-B receptor 4 (Homo sapiens); details: at 1 µM
[16] = molecular target: Receptor tyrosine-protein kinase erbB-2 (Homo sapiens) (UniProt P04626); details: at 0.1 µM
[17] = molecular target: Receptor tyrosine-protein kinase erbB-2 (Homo sapiens) (UniProt P04626); details: at 1 µM
[18] = molecular target: Receptor tyrosine-protein kinase erbB-4 (Homo sapiens) (UniProt Q15303); details: at 0.1 µM
[19] = molecular target: Receptor tyrosine-protein kinase erbB-4 (Homo sapiens) (UniProt Q15303); details: at 1 µM
[20] = molecular target: Tyrosine-protein kinase Fer (Homo sapiens) (UniProt P16591); details: at 0.1 µM;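 also: reported figures are averaged percent inhibition of FER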
Tyrosine-protein kinase Fer (Homo sapiens), sequence (P16591 whole entry, looked up): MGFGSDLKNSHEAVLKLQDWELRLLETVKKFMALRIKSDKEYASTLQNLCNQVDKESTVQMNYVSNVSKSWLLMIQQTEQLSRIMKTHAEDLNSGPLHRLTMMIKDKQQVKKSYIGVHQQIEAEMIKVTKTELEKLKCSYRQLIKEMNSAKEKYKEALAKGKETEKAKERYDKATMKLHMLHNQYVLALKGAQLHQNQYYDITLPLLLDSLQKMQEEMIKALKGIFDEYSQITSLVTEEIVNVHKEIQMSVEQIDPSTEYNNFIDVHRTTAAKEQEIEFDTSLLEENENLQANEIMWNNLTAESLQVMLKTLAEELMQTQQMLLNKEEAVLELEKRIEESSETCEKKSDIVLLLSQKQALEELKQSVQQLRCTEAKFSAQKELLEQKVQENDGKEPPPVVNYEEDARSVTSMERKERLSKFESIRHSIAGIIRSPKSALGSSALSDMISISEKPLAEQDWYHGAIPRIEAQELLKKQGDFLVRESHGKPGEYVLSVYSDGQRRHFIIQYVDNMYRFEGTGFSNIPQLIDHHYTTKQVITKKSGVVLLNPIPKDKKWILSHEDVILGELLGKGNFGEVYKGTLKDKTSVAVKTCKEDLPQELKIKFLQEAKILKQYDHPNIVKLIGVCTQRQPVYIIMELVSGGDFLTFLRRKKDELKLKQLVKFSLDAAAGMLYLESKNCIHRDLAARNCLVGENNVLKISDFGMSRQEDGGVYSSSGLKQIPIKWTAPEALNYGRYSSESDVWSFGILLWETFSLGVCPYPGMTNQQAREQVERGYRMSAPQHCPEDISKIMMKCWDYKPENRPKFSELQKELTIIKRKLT

Receptor tyrosine-protein kinase erbB-4 (Homo sapiens), sequence (Q15303 whole entry): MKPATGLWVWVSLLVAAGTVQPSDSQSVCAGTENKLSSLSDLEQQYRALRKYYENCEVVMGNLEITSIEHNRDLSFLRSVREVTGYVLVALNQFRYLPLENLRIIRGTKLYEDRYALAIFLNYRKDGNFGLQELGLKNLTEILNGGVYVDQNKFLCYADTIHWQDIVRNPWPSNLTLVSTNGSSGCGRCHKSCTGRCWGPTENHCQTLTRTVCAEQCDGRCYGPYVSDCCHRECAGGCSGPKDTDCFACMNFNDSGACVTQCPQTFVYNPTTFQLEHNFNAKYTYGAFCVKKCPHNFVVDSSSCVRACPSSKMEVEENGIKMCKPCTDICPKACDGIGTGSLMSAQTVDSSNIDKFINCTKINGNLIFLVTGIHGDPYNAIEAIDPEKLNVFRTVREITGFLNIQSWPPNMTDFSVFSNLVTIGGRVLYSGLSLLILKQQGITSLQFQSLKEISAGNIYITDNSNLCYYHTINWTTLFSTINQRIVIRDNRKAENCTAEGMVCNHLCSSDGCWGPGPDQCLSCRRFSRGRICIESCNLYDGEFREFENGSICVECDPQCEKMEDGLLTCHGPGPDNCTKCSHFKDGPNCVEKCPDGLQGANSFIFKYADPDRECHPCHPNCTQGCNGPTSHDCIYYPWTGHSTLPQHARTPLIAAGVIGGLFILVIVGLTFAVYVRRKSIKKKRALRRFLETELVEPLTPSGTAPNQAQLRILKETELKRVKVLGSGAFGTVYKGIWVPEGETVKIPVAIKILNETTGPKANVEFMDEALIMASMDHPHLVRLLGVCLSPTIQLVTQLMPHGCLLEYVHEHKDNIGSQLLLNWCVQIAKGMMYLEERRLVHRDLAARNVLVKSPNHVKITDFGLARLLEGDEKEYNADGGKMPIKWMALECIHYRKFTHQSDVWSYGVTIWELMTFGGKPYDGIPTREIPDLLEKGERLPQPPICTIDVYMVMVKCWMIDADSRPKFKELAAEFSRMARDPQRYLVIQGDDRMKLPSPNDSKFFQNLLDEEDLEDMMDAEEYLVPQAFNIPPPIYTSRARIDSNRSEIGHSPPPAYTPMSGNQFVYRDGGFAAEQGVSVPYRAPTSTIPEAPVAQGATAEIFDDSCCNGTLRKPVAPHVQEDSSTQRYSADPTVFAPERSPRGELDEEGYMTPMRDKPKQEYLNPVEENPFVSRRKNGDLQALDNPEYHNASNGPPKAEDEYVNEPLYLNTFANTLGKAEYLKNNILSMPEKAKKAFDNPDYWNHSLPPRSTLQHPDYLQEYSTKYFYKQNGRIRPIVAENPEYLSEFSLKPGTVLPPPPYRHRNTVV
Ephrin type-A receptor 2 (Homo sapiens), sequence (P29317 whole entry): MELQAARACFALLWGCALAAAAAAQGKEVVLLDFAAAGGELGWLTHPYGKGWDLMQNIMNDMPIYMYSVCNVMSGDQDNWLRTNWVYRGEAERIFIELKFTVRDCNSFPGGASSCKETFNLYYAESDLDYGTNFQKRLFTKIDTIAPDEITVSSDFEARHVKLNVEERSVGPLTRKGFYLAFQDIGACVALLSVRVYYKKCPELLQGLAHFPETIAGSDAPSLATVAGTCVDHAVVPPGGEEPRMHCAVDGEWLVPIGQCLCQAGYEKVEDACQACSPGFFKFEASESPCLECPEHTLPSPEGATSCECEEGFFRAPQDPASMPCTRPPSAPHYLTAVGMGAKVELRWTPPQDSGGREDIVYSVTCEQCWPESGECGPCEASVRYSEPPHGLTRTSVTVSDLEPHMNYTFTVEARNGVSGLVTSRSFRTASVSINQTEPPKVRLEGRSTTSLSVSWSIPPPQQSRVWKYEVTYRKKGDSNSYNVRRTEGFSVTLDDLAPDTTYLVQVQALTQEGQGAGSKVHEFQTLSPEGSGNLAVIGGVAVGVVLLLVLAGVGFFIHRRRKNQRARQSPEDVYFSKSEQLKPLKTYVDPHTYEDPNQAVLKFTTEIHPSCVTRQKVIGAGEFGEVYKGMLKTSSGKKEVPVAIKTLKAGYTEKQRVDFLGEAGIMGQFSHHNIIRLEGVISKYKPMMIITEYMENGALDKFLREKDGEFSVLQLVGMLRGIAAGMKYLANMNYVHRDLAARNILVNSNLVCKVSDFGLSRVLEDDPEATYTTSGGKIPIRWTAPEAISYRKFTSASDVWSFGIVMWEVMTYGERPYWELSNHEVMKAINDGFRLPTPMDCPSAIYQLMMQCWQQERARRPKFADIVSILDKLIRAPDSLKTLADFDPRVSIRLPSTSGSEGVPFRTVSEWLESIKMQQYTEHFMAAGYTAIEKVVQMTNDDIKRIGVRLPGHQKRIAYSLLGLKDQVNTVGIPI
Receptor tyrosine-protein kinase erbB-2 (Homo sapiens), sequence (P04626 whole entry): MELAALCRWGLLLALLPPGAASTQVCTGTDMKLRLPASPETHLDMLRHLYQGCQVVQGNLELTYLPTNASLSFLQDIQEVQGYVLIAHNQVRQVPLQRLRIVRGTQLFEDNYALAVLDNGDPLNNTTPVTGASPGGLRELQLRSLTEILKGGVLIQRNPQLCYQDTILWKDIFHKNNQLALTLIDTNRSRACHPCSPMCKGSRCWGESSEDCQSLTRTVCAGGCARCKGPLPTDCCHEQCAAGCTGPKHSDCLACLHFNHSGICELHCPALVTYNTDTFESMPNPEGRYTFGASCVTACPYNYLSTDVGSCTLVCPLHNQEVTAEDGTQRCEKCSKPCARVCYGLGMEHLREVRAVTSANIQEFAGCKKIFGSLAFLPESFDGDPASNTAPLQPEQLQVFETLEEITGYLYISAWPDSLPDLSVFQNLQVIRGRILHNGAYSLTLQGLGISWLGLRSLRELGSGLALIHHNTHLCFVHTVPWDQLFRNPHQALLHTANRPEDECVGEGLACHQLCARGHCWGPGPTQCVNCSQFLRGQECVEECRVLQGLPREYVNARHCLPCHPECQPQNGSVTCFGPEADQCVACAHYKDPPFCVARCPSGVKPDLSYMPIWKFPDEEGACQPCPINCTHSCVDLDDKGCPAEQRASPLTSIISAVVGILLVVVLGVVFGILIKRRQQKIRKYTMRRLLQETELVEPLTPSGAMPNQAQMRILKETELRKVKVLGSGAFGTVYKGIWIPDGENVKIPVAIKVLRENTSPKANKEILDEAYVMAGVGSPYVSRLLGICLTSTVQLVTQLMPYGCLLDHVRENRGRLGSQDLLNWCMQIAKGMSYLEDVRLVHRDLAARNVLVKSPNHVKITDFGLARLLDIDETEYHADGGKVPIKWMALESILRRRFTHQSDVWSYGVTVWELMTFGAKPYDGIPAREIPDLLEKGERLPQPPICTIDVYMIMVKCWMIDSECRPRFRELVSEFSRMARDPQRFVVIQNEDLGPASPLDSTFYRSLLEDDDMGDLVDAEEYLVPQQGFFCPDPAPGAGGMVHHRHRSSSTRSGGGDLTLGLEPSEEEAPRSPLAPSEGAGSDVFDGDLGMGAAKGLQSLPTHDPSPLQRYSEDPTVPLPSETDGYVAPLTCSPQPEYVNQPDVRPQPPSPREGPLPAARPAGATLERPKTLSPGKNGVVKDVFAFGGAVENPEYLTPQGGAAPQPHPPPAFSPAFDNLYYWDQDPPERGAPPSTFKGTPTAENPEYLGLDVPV

| Structure (SMILES) | inhibition [1] [%] | inhibition [2] [%] | inhibition [3] [%] | inhibition [4] [%] | inhibition [5] [%] | inhibition [6] [%] | inhibition [7] [%] | inhibition [8] [%] | inhibition [9] [%] | inhibition [10] [%] | inhibition [11] [%] | inhibition [12] [%] | inhibition [13] [%] | inhibition [14] [%] | inhibition [15] [%] | inhibition [16] [%] | inhibition [17] [%] | inhibition [18] [%] | inhibition [19] [%] | inhibition [20] [%] |
| --- | --- | --- | --- | --- | --- | --- | --- | --- | --- | --- | --- | --- | --- | --- | --- | --- | --- | --- | --- | --- |
| FC(F)(F)c1cccc(Nc2nccc(-c3cnn4nc(-c5ccccc5)ccc34)n2)c1 | -0.22 | 0.52 | -0.49 | 2 | 0.59 | 2.67 | 3.91 | 5.08 | -4.97 | 4.58 | 6.85 | 5.37 | 2.32 | -0.91 | 0.74 | 2.98 | 2.21 | 7 | 8.48 | -2.66 |
| Fc1ccc(-c2ncn(C3CCNCC3)c2-c2ccnc(Oc3ccc(Oc4ccccc4)cc3)n2)cc1 | 4.11 | 1.7 | 6.06 | 1.86 | 1.01 | 2.44 | 4.03 | 6.9 | 7.87 | 7.52 | 7.3 | 4.75 | 2.76 | 2.74 | 2.19 | 3.95 | 2.11 | 6.47 | 9.01 | 1.51 |
| CCC(=O)Nc1ccc(C)c(-c2ccc(C(=O)NCC3CC3)cc2)c1 | 2.33 | -0.94 | 3.59 | -1.79 | -2.2 | 1.95 | 4.02 | 6.75 | 8.5 | 6.82 | 7.83 | 2.63 | 4.65 | 0.55 | 1.51 | 2.99 | 3.96 | 9.79 | 13.9 | -0.76 |
| COc1cc2ncn(-c3cc(OCc4cccs4)c(C(N)=O)s3)c2cc1OC | 5.88 | -0.25 | 5.43 | -1.31 | -1.86 | -2.47 | 0.85 | 8.34 | 19.3 | 7.38 | 20.8 | -3.17 | -3.49 | -2.89 | -2.46 | 5.9 | 12.5 | 1.73 | 6.6 | 5.05 |
| O=C1NC(=O)C(c2cccc(Cl)c2)=C1Nc1ccc(Cl)c(C(=O)O)c1 | 4.13 | 0.67 | 2.52 | 0.74 | 0.86 | 5.42 | 4.05 | 8.74 | 7.75 | 5.83 | 3.04 | 10.6 | 4.29 | 0.79 | 0.05 | 2.66 | 1.74 | 7.3 | 10 | 3.46 |
| COc1ccc2cc(-c3c(-c4ccncc4)nc(-c4ccc([S+](C)[O-])cc4C)n3C)ccc2c1 (stereo not given) | 0.13 | -3 | 3.5 | -1.85 | -0.23 | -1.34 | -0.2 | -0.17 | 18.6 | 1.99 | 19.7 | 4.06 | 14.6 | 4.17 | 22.5 | 1.42 | 5.05 | 9.39 | 37.1 | 1.31 |
